Laboratory results taken from PubChem BioAssay AID588520 (NMMLSC, 2011).
Among all 1,700 compounds or so, about 65 (4%) were called active. Cut-off read from the data, not from the text of the source: active = Nile Red retention ratio vs DMSO above about 190%; inactive = the rest. The list is a sample of the results.

tested on: Candida albicans drug resistance protein 2 (Cdr2) efflux pump, expressed in S. cerevisiae; experiment: inhibitors of Candida albicans Cdr2 efflux pump, confirmation, S. cerevisiae AD/CaCDR2, flow cytometry, cherry pick 1, singleplex (AID 588520); conditions: at 10 µM, hits give high values;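 note: higher ratio means more blocking of Cdr2 efflux of the dye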

Nile Red retention ratio vs DMSO, active:
CCn1c(/C=C/c2ccc([N+](=O)[O-])o2)nc2ccccc2c1=O 212%

Nile Red retention ratio vs DMSO, inactive:
COc1ccc(C(=O)NC2CCCc3c2cnn3-c2cccc(C)c2C)c(OC)n1 (stereo not drawn) 93.2%
O=C(/C=C/c1c(Cl)cccc1Cl)NCc1ccccc1 102%
CC[n+]1cc(C)ccc1/C=C/c1ccc(N(C)C)cc1 118%
O=C(CSc1nnc(-c2cccnc2)n1Cc1ccco1)c1ccc(Cl)c(Cl)c1 107%
COc1ccc(C(=O)NC(=S)Nc2ccc(N3CCCC3)cc2)cc1OC 95.1%
Cc1cc(C)cc(NC(=O)C(OC(=O)c2ccc(O)cc2)c2ccccc2)c1 (stereo not drawn) 101%
CN=C(c1ccccc1)c1c(C)cccc1C 107%
CC(/C=C/c1ccccc1)=N\NC(=O)C1CC1(C)c1ccccc1 (stereo not drawn) 94%
CC1CCc2c(sc(NC(=O)c3ccc(Cn4cc(Br)cn4)o3)c2C(N)=O)C1 (stereo not drawn) 108%
CCOc1ccccc1/C=c1\sc2nc(-c3ccco3)nn2c1=O 116%
CN1CCN(S(=O)(=O)c2ccc(NC(=S)NC(=O)C3CC3)cc2)CC1 103%
Cc1cc(C(=O)Nc2ccc(C)c(S(=O)(=O)N3CCOCC3)c2)c2ccccc2n1 83.1%
CCCc1nnc(SCC(=O)Nc2ccc(C(=O)OCC)cc2)o1 133%
CC(C)C(=O)N1CCC2(CC1)Oc1ccc(F)cc1C(=O)C21CC(c2ccccc2)=NO1 (stereo not drawn) 102%
CN(C)S(=O)(=O)c1cc(C(=O)Nc2ccn(C)n2)c(Cl)cc1Cl 99.3%
COc1ccc(C(=O)NC2CC(C)(C)Cc3c2cnn3-c2ccccc2)c(OC)c1 (stereo not drawn) 100%
COc1ccc(/C=C(\C#N)c2c[nH]c3ccccc23)cc1 98.5%
Cc1nc2c(C(=O)NCc3ccc4c(c3)OCO4)c[nH]n2c(=O)c1Cc1ccccc1F 108%
CCNC(=O)c1c(O)c2cccc3c2n(c1=O)CC3 107%
CCCCN1C(=O)/C(=C/C=C2/C=Cc3ccccc3N2CC)SC1=S 108%
Cc1ccc(N=C2NC(=O)/C(=C/C=C/c3ccco3)S2)cc1C 114%
Cc1ccc(/C=C(\C#N)C(=O)Nc2cccc3ncccc23)o1 93%
